# Reference: the supplement of paper PMC8728848
# The entries come from a sample that favours the strongest signals as a whole.
# B1: Lmo1413 (Listeria monocytogenes), Q8Y783 (protein)
# chain: MKHAKKSLFTFIIFMTILSITFNPFSAKAAPLMLNLPAPQVDQLYIGDDYITGKLQQEVPMHYPGNAAYVLFNNKQYNITDYTVENDVNFRLKLPKTLEAGDTLNYFTITGNVLDPVAYPGQESYKLAGPFSPIEKANIQVNYVDETNQTLATSDTLSGKLGETYTTSPKAIDGYQVKETPTNATGTYTTNTETIQINYVYEKTAVEGANVSVEYINEATNESIAPTETLSGKIGTTFQAEVKEIDGYELSQVPSNQSGTYTDQTQSVIFKYKKITTPDEVAKDVTVTYKDTKGNQLADPVILKGDIGSTFETEAKSFKGYKLTKTPSNHSSVFTSDSQEVEYVYSKDDAVITPPVTPVNPDKPIINPVKPVNPATSTVPNKNISKKNTTKTVNQTGKTSTALQLPKTGDSENNLPLIIGVSLLISGVYIFTTRRKRVK
# Legend:
# Assay in all cases: glycan array binding signal (z-score within array); higher = stronger binding
# Conditions in all cases: glycan notation: IUPAC condensed, linker removed
# Gal(a1-3)Gal = target: Gal(a1-3)Gal
# Method in brief: (§1)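 The binding signal is a Z-score computed within each array and averaged over linkers. Arrays of the same protein sequence at different concentrations or buffers were also averaged together. Data originate from 3228 arrays in the Consortium for Functional Glycomics database, kept only where the protein sequence was available.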
# [1] = target: Gal(a1-3)Gal(b1-4)[Fuc(a1-3)]GlcNAc(b1-2)Man(a1-3)[Gal(a1-3)Gal(b1-4)[Fuc(a1-3)]GlcNAc(b1-2)Man(a1-6)]Man(b1-4)GlcNAc(b1-4)GlcNAc
# Method in brief: as §1
# Gal(a1-3)GalNAc = target: Gal(a1-3)GalNAc
# Method in brief: as §1
# [2] = target: Gal(b1-3)GalNAc(b1-3)Gal(a1-4)Gal(b1-4)Glc
# Method in brief: as §1
# [3] = target: Gal(b1-3)GlcNAc(b1-2)Man(a1-3)[Gal(b1-3)GlcNAc(b1-2)Man(a1-6)]Man(b1-4)GlcNAc(b1-4)GlcNAc
# Method in brief: as §1
# [4] = target: Gal(b1-3)GlcNAc(b1-3)Gal(b1-3)GlcNAc
# Method in brief: as §1
# [5] = target: Gal(b1-3)GlcNAc(b1-3)Gal(b1-4)[Fuc(a1-3)]GlcNAc(b1-6)[Gal(b1-3)GlcNAc(b1-3)]Gal(b1-4)Glc
# Method in brief: as §1
# [6] = target: Gal(b1-3)[Fuc(a1-4)]GlcNAc(b1-2)Man(a1-3)[Gal(b1-3)[Fuc(a1-4)]GlcNAc(b1-2)Man(a1-6)]Man(b1-4)GlcNAc(b1-4)GlcNAc
# Method in brief: as §1
# [7] = target: Gal(b1-3)[Fuc(a1-4)]GlcNAc(b1-3)Gal(b1-3)[Fuc(a1-4)]GlcNAc
# Method in brief: as §1
# [8] = target: Gal(b1-3)[Neu5Ac(b2-6)]GalNAc
# Method in brief: as §1
# [9] = target: Gal(b1-4)GlcNAc(b1-2)Man(a1-3)Man(b1-4)GlcNAc(b1-4)GlcNAc
# Method in brief: as §1
# [10] = target: Gal(b1-4)GlcNAc(b1-2)Man(a1-3)[Man(a1-6)]Man(b1-4)GlcNAc(b1-4)GlcNAc
# Method in brief: as §1
# Gal4S(b1-4)GlcNAc = target: Gal4S(b1-4)GlcNAc
# Method in brief: as §1
# Glc(a1-4)Glc = target: Glc(a1-4)Glc
# Method in brief: as §1
# GlcA(b1-3)GlcNAc = target: GlcA(b1-3)GlcNAc
# Method in brief: as §1
# GlcA(b1-6)Gal = target: GlcA(b1-6)Gal
# Method in brief: as §1
# [11] = target: GlcNAc(a1-3)Gal(b1-4)GlcNAc
# Method in brief: as §1
# [12] = target: GlcNAc(a1-4)Gal(b1-4)GlcNAc(b1-3)Gal(b1-4)Glc
# Method in brief: as §1
# [13] = target: GlcNAc(a1-6)Gal(b1-4)GlcNAc
# Method in brief: as §1
# [14] = target: GlcNAc(b1-2)Gal(b1-3)GalNAc
# Method in brief: as §1
# [15] = target: GlcNAc(b1-4)GlcNAc(b1-4)GlcNAc
# Method in brief: as §1
# Kdn(a2-6)Gal(b1-4)GlcNAc = target: Kdn(a2-6)Gal(b1-4)GlcNAc
# Method in brief: as §1
# [16] = target: Man(a1-3)[Man(a1-6)]Man(b1-4)GlcNAc(b1-4)GlcNAc
# Method in brief: as §1
# [17] = target: Neu5Ac(a2-3)Gal(b1-4)GlcNAc(b1-2)Man(a1-3)[Neu5Ac(a2-6)Gal(b1-4)GlcNAc(b1-2)Man(a1-6)]Man(b1-4)GlcNAc(b1-4)GlcNAc
# Method in brief: as §1
# [18] = target: Neu5Ac(a2-3)Gal(b1-4)[Fuc(a1-3)]GlcNAc(b1-3)Gal(b1-4)[Fuc(a1-3)]GlcNAc(b1-3)Gal(b1-4)[Fuc(a1-3)]GlcNAc
# Method in brief: as §1
# [19] = target: Neu5Ac(a2-6)Gal(b1-4)GlcNAc(b1-3)GalNAc
# Method in brief: as §1
# [20] = target: Neu5Ac(a2-6)GlcNAc(b1-4)GlcNAc(b1-4)GlcNAc
# Method in brief: as §1
# [21] = target: Neu5Ac9Ac(a2-6)Gal(b1-4)GlcNAc
# Method in brief: as §1
# Neu5Gc(a2-3)Gal(b1-4)Glc = target: Neu5Gc(a2-3)Gal(b1-4)Glc
# Method in brief: as §1
binder,measurement,setting,value
B1,glycan array binding signal (z-score),Gal(a1-3)Gal,-0.219
same,glycan array binding signal (z-score),[1],0.065
same,glycan array binding signal (z-score),Gal(a1-3)GalNAc,-0.056
same,glycan array binding signal (z-score),[2],-0.2
same,glycan array binding signal (z-score),[3],-0.218
same,glycan array binding signal (z-score),[4],-0.215
same,glycan array binding signal (z-score),[5],-0.158
same,glycan array binding signal (z-score),[6],1.29
same,glycan array binding signal (z-score),[7],-0.139
same,glycan array binding signal (z-score),[8],2.02
same,glycan array binding signal (z-score),[9],-0.199
same,glycan array binding signal (z-score),[10],-0.229
same,glycan array binding signal (z-score),Gal4S(b1-4)GlcNAc,-0.075
same,glycan array binding signal (z-score),Glc(a1-4)Glc,2.23
same,glycan array binding signal (z-score),GlcA(b1-3)GlcNAc,1.78
same,glycan array binding signal (z-score),GlcA(b1-6)Gal,0.693
same,glycan array binding signal (z-score),[11],1.66
same,glycan array binding signal (z-score),[12],-0.095
same,glycan array binding signal (z-score),[13],1.42
same,glycan array binding signal (z-score),[14],2.98
same,glycan array binding signal (z-score),[15],0.095
same,glycan array binding signal (z-score),Kdn(a2-6)Gal(b1-4)GlcNAc,-0.144
same,glycan array binding signal (z-score),[16],-0.231
same,glycan array binding signal (z-score),[17],-0.29
same,glycan array binding signal (z-score),[18],0.379
same,glycan array binding signal (z-score),[19],-0.219
same,glycan array binding signal (z-score),[20],-0.222
same,glycan array binding signal (z-score),[21],-0.263
same,glycan array binding signal (z-score),Neu5Gc(a2-3)Gal(b1-4)Glc,-0.252
